Data as given in PubChem BioAssay AID1159580 (chemical genetic matrix, 2015).
In all, about 5,500 compounds went through this assay and about 2,000 (36%) were called active. Roughly 18% stayed inconclusive and do not appear here. Cut-off read from the data, not from the text of the source: active = normalized growth mostly below about 0.91 (no sharp cut-off); inconclusive = no clear call, values can overlap the other calls; inactive = mostly above about 0.92. The list shows a part of the results.

Assay: chemical genetic growth profiling, strain panel (AID 1159580);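 note: tested at 20 µM; growth read once vehicle control cultures reached saturation at 30 °C; 1 = growth at the plate median or of vehicle wells; lower values mean less growth of the strain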
Conditions: growth OD

Measured: normalized growth

CC1(C)S[C@@H]2[C@H](NC(=O)[C@H](N)c3ccccc3)C(=O)N2[C@H]1C(=O)O
inactive: S. cerevisiae deletion strains, locus YJR043C, strain POL32, stronger effect = lower value 1 | S. cerevisiae deletion strains, locus YJR066W, strain TOR1, stronger effect = lower value 0.981 | S. cerevisiae deletion strains, locus YKL009W, strain mrt4, stronger effect = lower value 1.01 | S. cerevisiae deletion strains, locus YKL068W, stronger effect = lower value 1 | S. cerevisiae deletion strains, locus YKL085W, strain MDH1 (second series), stronger effect = lower value 1.01 | S. cerevisiae deletion strains, locus YKL085W, strain MDH1, stronger effect = lower value 1.01 | S. cerevisiae deletion strains, locus YKL160W, strain elf1, stronger effect = lower value 0.93 | S. cerevisiae deletion strains, locus YKL190W, strain CNB1, stronger effect = lower value 1.01 | S. cerevisiae deletion strains, locus YKR001C, strain vps1, stronger effect = lower value 0.991 | S. cerevisiae deletion strains, locus YKR026C, strain gcn3, stronger effect = lower value 0.972 | S. cerevisiae deletion strains, locus YKR091W, strain srl3, stronger effect = lower value 0.962 | S. cerevisiae deletion strains, locus YLL001W, strain dnm1, stronger effect = lower value 1 | S. cerevisiae deletion strains, locus YLL026W, stronger effect = lower value 0.966 | S. cerevisiae deletion strains, locus YLL041C, strain sdh2, stronger effect = lower value 0.976 | S. cerevisiae deletion strains, locus YLR027C, strain aat2, stronger effect = lower value 0.983 | S. cerevisiae deletion strains, locus YLR039C, strain RIC1, stronger effect = lower value 0.993 | S. cerevisiae deletion strains, locus YLR058C, strain SHM2, stronger effect = lower value 1.01 | S. cerevisiae deletion strains, locus YLR102C, strain apc9, stronger effect = lower value 0.997 | S. cerevisiae deletion strains, locus YLR113W, strain HOG1, stronger effect = lower value 1.04 | S. cerevisiae deletion strains, locus YLR221C, strain rsa3, stronger effect = lower value 1.02 | S. cerevisiae deletion strains, locus YLR258W, strain gsy2, stronger effect = lower value 0.981 | S. cerevisiae deletion strains, locus YLR262C, strain YPT6 (second series), stronger effect = lower value 0.983 | S. cerevisiae deletion strains, locus YLR262C, strain YPT6, stronger effect = lower value 1.08 | S. cerevisiae deletion strains, locus YLR268W, strain sec22, stronger effect = lower value 1.01 | S. cerevisiae deletion strains, locus YLR320W, strain mms22, stronger effect = lower value 1 | S. cerevisiae deletion strains, locus YLR330W, strain CHS5, stronger effect = lower value 1.01 | S. cerevisiae deletion strains, locus YLR342W, strain FKS1 (second series), stronger effect = lower value 1.01 | S. cerevisiae deletion strains, locus YLR342W, strain FKS1, stronger effect = lower value 0.985 | S. cerevisiae deletion strains, locus YLR357W, strain rsc2, stronger effect = lower value 0.928 | S. cerevisiae deletion strains, locus YLR370C, strain arc18, stronger effect = lower value 0.951 | S. cerevisiae deletion strains, locus YLR371W, strain rom2, stronger effect = lower value 1 | S. cerevisiae deletion strains, locus YLR384C, strain iki3, stronger effect = lower value 0.97 | S. cerevisiae deletion strains, locus YLR418C, strain cdc73, stronger effect = lower value 0.998 | S. cerevisiae deletion strains, locus YML016C, strain PPZ1, stronger effect = lower value 1.01 | S. cerevisiae deletion strains, locus YML032C, strain rad52, stronger effect = lower value 0.994 | S. cerevisiae deletion strains, locus YML120C, strain ndi1, stronger effect = lower value 0.995 | S. cerevisiae deletion strains, locus YML124C, strain tub3, stronger effect = lower value 1 | S. cerevisiae deletion strains, locus YMR058W, strain fet3, stronger effect = lower value 0.968 | S. cerevisiae deletion strains, locus YMR078C, strain ctf18, stronger effect = lower value 1.01 | S. cerevisiae deletion strains, locus YMR125W, strain sto1, stronger effect = lower value 0.964 | S. cerevisiae deletion strains, locus YMR129W, stronger effect = lower value 0.967 | S. cerevisiae deletion strains, locus YMR205C, strain PFK2, stronger effect = lower value 0.993 | S. cerevisiae deletion strains, locus YMR223W, strain ubp8, stronger effect = lower value 1.01 | S. cerevisiae deletion strains, locus YMR231W, strain pep5, stronger effect = lower value 0.985 | S. cerevisiae deletion strains, locus YMR307W, strain GAS1, stronger effect = lower value 0.926 | S. cerevisiae deletion strains, locus YNL067W, strain RPL9B, stronger effect = lower value 1.02 | S. cerevisiae deletion strains, locus YNL071W, strain lat1, stronger effect = lower value 0.977 | S. cerevisiae deletion strains, locus YNL128W, strain TEP1, stronger effect = lower value 1.03 | S. cerevisiae deletion strains, locus YNL183C, strain NPR1, stronger effect = lower value 0.975 | S. cerevisiae deletion strains, locus YNL209W, strain ssb2, stronger effect = lower value 0.956 | S. cerevisiae deletion strains, locus YNL233W, strain BNI4, stronger effect = lower value 1.01 | S. cerevisiae deletion strains, locus YNL248C, strain rpa49, stronger effect = lower value 0.907 | S. cerevisiae deletion strains, locus YNL250W, strain rad50, stronger effect = lower value 0.998 | S. cerevisiae deletion strains, locus YNL271C, strain bni1, stronger effect = lower value 1.03 | S. cerevisiae deletion strains, locus YNL298W, strain CLA4, stronger effect = lower value 1.01 | S. cerevisiae deletion strains, locus YNL307C, strain MCK1, stronger effect = lower value 1 | S. cerevisiae deletion strains, locus YNL322C, strain KRE1 (second series), stronger effect = lower value 0.97 | S. cerevisiae deletion strains, locus YNR049C, strain mso1, stronger effect = lower value 0.946 | S. cerevisiae deletion strains, locus YNR052C, strain pop2, stronger effect = lower value 1 | S. cerevisiae deletion strains, locus YOL006C, strain TOP1, stronger effect = lower value 1.04 | S. cerevisiae deletion strains, locus YOL012C, strain htz1 0.815 | S. cerevisiae deletion strains, locus YOL147C, strain pex11, stronger effect = lower value 1.01 | S. cerevisiae deletion strains, locus YOR001W, strain rrp6, stronger effect = lower value 1 | S. cerevisiae deletion strains, locus YOR061W, strain CKA2, stronger effect = lower value 1.02 | S. cerevisiae deletion strains, locus YOR069W, strain VPS5, stronger effect = lower value 1.01 | S. cerevisiae deletion strains, locus YOR070C, strain gyp1, stronger effect = lower value 0.981 | S. cerevisiae deletion strains, locus YOR080W, strain dia2, stronger effect = lower value 0.959 | S. cerevisiae deletion strains, locus YOR083W, strain WHI5, stronger effect = lower value 0.917 | S. cerevisiae deletion strains, locus YOR106W, strain vam3, stronger effect = lower value 0.914 | S. cerevisiae deletion strains, locus YOR136W, strain idh2, stronger effect = lower value 0.995 | S. cerevisiae deletion strains, locus YOR144C, strain elg1, stronger effect = lower value 0.998 | S. cerevisiae deletion strains, locus YOR184W, strain ser1, stronger effect = lower value 0.999 | S. cerevisiae deletion strains, locus YOR231W, strain MKK1, stronger effect = lower value 1.02 | S. cerevisiae deletion strains, locus YOR265W, strain rbl2, stronger effect = lower value 0.962 | S. cerevisiae deletion strains, locus YOR270C, strain vph1, stronger effect = lower value 0.951 | S. cerevisiae deletion strains, locus YOR290C, strain snf2, stronger effect = lower value 0.92 | S. cerevisiae deletion strains, locus YOR316C, strain cot1, stronger effect = lower value 1 | S. cerevisiae deletion strains, locus YPL051W, strain arl3, stronger effect = lower value 0.947 | S. cerevisiae deletion strains, locus YPL055C, strain LGE1, stronger effect = lower value 1.02 | S. cerevisiae deletion strains, locus YPL078C, strain atp4, stronger effect = lower value 0.953 | S. cerevisiae deletion strains, locus YPL106C, strain sse1, stronger effect = lower value 0.976 | S. cerevisiae deletion strains, locus YPL240C, strain hsp82, stronger effect = lower value 0.974 | S. cerevisiae deletion strains, locus YPL256C, strain CLN2, stronger effect = lower value 1.05 | S. cerevisiae deletion strains, locus YPR119W, strain clb2, stronger effect = lower value 1.01 | S. cerevisiae deletion strains, locus YPR141C, strain kar3, stronger effect = lower value 1 | S. cerevisiae deletion strains, locus YPR163C, strain tif3, stronger effect = lower value 0.999 | S. cerevisiae deletion strains, locus YPR167C, strain met16, stronger effect = lower value 1.02 | S. cerevisiae deletion strains, strain wtn01, stronger effect = lower value 1.01 | S. cerevisiae strains, strain wild type, stronger effect = lower value 1.02
